An excerpt weighted towards active compounds, which were near 27% of everything screened.
sEH inh = soluble epoxide hydrolase (human) inhibition; P34913; recombinant human sEH enzymatic activity assay; inhibition, % at 2 µM; hit rate 0.34% among 91,000; in the data active = inhibition above about 80%
CYP2C19 activ = increases human CYP2C19 enzyme activity | AID 1025 | P33261 | recombinant CYP2C19, luciferin-H EGE luminescence; hits give high values; 0 = fully inhibited enzyme, 1 = untreated enzyme | activation factor at 5 µM | 96,000 tested, under 10 active;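 active = activation factor of at least 2 at 5 µM in the primary screen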
Target sequence (P33261 whole entry, looked up): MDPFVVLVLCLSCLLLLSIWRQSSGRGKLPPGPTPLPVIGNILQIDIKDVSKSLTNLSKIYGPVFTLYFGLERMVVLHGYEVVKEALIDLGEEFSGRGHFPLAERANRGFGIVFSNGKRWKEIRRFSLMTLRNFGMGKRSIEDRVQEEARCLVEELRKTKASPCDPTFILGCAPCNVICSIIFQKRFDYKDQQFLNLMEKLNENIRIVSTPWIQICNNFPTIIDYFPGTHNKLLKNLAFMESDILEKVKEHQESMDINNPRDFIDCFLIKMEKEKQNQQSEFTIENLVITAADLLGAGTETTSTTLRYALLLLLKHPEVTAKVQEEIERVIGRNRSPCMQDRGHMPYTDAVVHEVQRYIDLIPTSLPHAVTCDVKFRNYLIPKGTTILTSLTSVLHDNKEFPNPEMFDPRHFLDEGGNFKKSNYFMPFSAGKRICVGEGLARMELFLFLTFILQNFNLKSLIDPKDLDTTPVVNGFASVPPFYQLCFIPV
sEH activator = activators of human soluble epoxide hydrolase; P34913; activation, % at 2 µM; purified human sEH enzymatic activity, activator screen; hit rate 0.04% among 91,000; in the data active = activation above about 37%
CYP2C9 activ = activators of human CYP2C9 | AID 1024 | hit rate 1.4% among 96,000 | recombinant CYP2C9, luciferin-H conversion, luminescence; hits give high values; factor 1 = untreated enzyme, 0 = blocked | P11712 | activation factor at 5 µM;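 active = activation factor of 2 or more for CYP2C9 at a 5 µM dose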
CYP2C19 inh = inhibitors of human CYP2C19 | P33261 | CYP2C19 Supersomes, luciferin-H EGE luminescence, 30 min | inhibition, % at 5 µM | hit rate 21% among 96,000;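 active = CYP2C19 inhibition above a set limit at 5 µM in the primary screen, cut at about 50% in these data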
CYP2C9 inhib = blocks human cytochrome P450 2C9; P11712; CYP2C9 Supersomes, luciferin-H conversion, luminescence; inhibition, % at 5 µM; hit rate 20% among 96,000; AID 777;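 active = blocking of liver enzyme CYP2C9 beyond about 50% at 5 µM, limit read from the data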
A number is an active result.

How did CCOc1cc(C2C(C#N)=C(N)OC3CCCC(=O)C32)ccc1OCCN1CCOCC1 (configuration not stated) do in these assays?
sEH inh: inactive; CYP2C19 activ: inactive; sEH activator: inactive; CYP2C9 activ: inactive; CYP2C19 inh: inactive; CYP2C9 inhib: inactive

Results for CCC(C)N1CCN(C(=O)c2cccs2)CC1 (configuration not stated) ?
sEH inh: inactive; sEH activator: inactive

Results for Cn1nnnc1SCCNCC#Cc1ccccc1 ?
sEH inh: inactive; CYP2C19 activ: inactive; sEH activator: inactive; CYP2C9 activ: inactive; CYP2C19 inh: 85; CYP2C9 inhib: inactive

How did O=C(O)c1cccc(C(=O)Nc2cccc(NC(=O)C3CCCO3)c2)c1 (configuration not stated) do in these assays?
CYP2C19 activ: inactive; CYP2C9 activ: inactive; CYP2C19 inh: 61.7; CYP2C9 inhib: inactive

Results for Cc1ccc2occ(C(c3nnnn3Cc3ccccc3)N3CCOCC3)c(=O)c2c1 (configuration not stated) ?
sEH inh: inactive; CYP2C19 activ: inactive; sEH activator: inactive; CYP2C9 activ: inactive; CYP2C19 inh: inactive; CYP2C9 inhib: inactive

How did Cc1cc2nc(C)n(CCCNC(=O)Nc3cccc4ccccc34)c2cc1C do in these assays?
sEH inh: inactive; CYP2C19 activ: inactive; sEH activator: inactive; CYP2C9 activ: inactive; CYP2C19 inh: inactive; CYP2C9 inhib: 57.3

What do the screens show for `Cc1ccc(NS(=O)(=O)c2ccc(NC(=O)c3ccc(-c4ccccc4)cc3)cc2)c(C)c1`?
sEH inh: inactive; sEH activator: inactive

How did CCCCOc1ccccc1NC(=O)CSc1nnnn1C(C)(C)C do in these assays?
sEH inh: inactive; CYP2C19 activ: inactive; sEH activator: inactive; CYP2C9 activ: inactive; CYP2C19 inh: 56.1; CYP2C9 inhib: 73.5

How did CCOc1cc(/C=N/NC(=O)COc2ccc(C)cc2)ccc1OC(=O)c1cccs1 do in these assays?
sEH inh: inactive; CYP2C19 activ: inactive; sEH activator: inactive; CYP2C9 activ: inactive; CYP2C19 inh: inactive; CYP2C9 inhib: 69

What do the screens show for `Cc1occc1-c1nnc(SCC(=O)Nc2nccs2)n1CCc1ccccc1`?
sEH inh: inactive; CYP2C19 activ: inactive; sEH activator: inactive; CYP2C9 activ: inactive; CYP2C19 inh: inactive; CYP2C9 inhib: inactive

Results for CC1CCCC(NC(=O)CCCn2c(=O)[nH]c3cc(Cl)ccc3c2=O)C1C (configuration not stated) ?
sEH inh: inactive; CYP2C19 activ: inactive; sEH activator: inactive; CYP2C9 activ: inactive; CYP2C19 inh: inactive; CYP2C9 inhib: inactive

Results for Cc1cc(-n2c(C)cc(C(=O)CSc3nnnn3-c3ccccc3)c2C)no1 ?
sEH inh: inactive; CYP2C19 activ: inactive; sEH activator: inactive; CYP2C9 activ: inactive; CYP2C19 inh: inactive; CYP2C9 inhib: inactive

What do the screens show for `CS(=O)(=O)N1CCCC(C(=O)NCc2ccc(F)cc2Cl)C1` (configuration not stated)?
sEH inh: inactive; CYP2C19 activ: inactive; sEH activator: inactive; CYP2C9 activ: inactive; CYP2C19 inh: inactive; CYP2C9 inhib: inactive

How did N#Cc1c(SCC(N)=O)nc2c(c1-c1ccc(OCc3ccccc3)cc1)CCCC2 do in these assays?
sEH inh: inactive; sEH activator: inactive

Results for COC(=O)C1=C(C)NC(=O)/C1=C\c1cc(C)n(-c2cccc(C)c2)c1C ?
sEH inh: inactive; CYP2C19 activ: inactive; sEH activator: inactive; CYP2C9 activ: inactive; CYP2C19 inh: 79; CYP2C9 inhib: 84

Results for O=[N+]([O-])c1ccc2nc(SCc3ccccc3Cl)sc2c1 ?
sEH inh: inactive; CYP2C19 activ: inactive; sEH activator: inactive; CYP2C9 activ: inactive; CYP2C19 inh: inactive; CYP2C9 inhib: inactive

What do the screens show for `N#CCCn1c(SCC(=O)c2c[nH]c3ccccc23)nc2ccccc21`?
sEH inh: inactive; CYP2C19 activ: inactive; sEH activator: inactive; CYP2C9 activ: inactive; CYP2C19 inh: 70; CYP2C9 inhib: inactive

What do the screens show for `COc1ccc(OC)c(C2=NOC(C(=O)NCC3CCCO3)C2)c1` (configuration not stated)?
sEH inh: inactive; CYP2C19 activ: inactive; sEH activator: inactive; CYP2C9 activ: 2.3; CYP2C19 inh: inactive; CYP2C9 inhib: inactive

What do the screens show for `COc1ccc(OC)c(NC(=O)c2ccc(-n3cccn3)nc2)c1`?
sEH inh: inactive; CYP2C19 activ: inactive; sEH activator: inactive; CYP2C9 activ: inactive; CYP2C19 inh: inactive; CYP2C9 inhib: inactive

Results for COc1ccccc1CNC(=O)CCn1c(=O)oc2ccccc21 ?
sEH inh: inactive; CYP2C19 activ: inactive; sEH activator: inactive; CYP2C9 activ: inactive; CYP2C19 inh: 71.9; CYP2C9 inhib: inactive

How did COc1ccc(CN(C(=O)Cc2c[nH]c3ccccc23)C(C(=O)NC2CCCCC2)c2ccc(C)o2)cc1 (configuration not stated) do in these assays?
sEH inh: inactive; CYP2C19 activ: inactive; sEH activator: inactive; CYP2C9 activ: inactive; CYP2C19 inh: 93; CYP2C9 inhib: 94

How did O=C(Nc1cccc(Cl)c1)OCc1cn(-c2ccc(Cl)cc2)nn1 do in these assays?
sEH inh: inactive; sEH activator: inactive

Results for O=S(=O)(c1cccs1)N1CCN(CC(O)COC2CCCc3ccccc32)CC1 (configuration not stated) ?
sEH inh: inactive; CYP2C19 activ: inactive; sEH activator: inactive; CYP2C9 activ: inactive; CYP2C19 inh: inactive; CYP2C9 inhib: 62.0

How did Cc1ccc(S(=O)(=O)N2CCOCC2)cc1C(=O)O do in these assays?
CYP2C19 activ: inactive; CYP2C9 activ: inactive; CYP2C19 inh: inactive; CYP2C9 inhib: inactive

How did COc1cc(/C=N/N(C)c2ccccc2)ccc1O do in these assays?
sEH inh: inactive; CYP2C19 activ: inactive; sEH activator: inactive; CYP2C9 activ: inactive; CYP2C19 inh: 82; CYP2C9 inhib: 74

How did COc1cccc(NC(=O)CSc2nnc(-c3cccs3)n2C)c1 do in these assays?
sEH inh: inactive; CYP2C19 activ: inactive; sEH activator: inactive; CYP2C9 activ: inactive; CYP2C19 inh: inactive; CYP2C9 inhib: inactive

What do the screens show for `CCOC(=O)C1CCCN(c2cc(C)nc3cc(-c4ccc(F)cc4)nn23)C1` (configuration not stated)?
sEH inh: inactive; CYP2C19 activ: inactive; sEH activator: inactive; CYP2C9 activ: inactive; CYP2C19 inh: inactive; CYP2C9 inhib: 67

How did C/C(=N\NC(=O)C1CCCN(S(=O)(=O)c2ccccc2)C1)c1ccncc1 (configuration not stated) do in these assays?
sEH inh: inactive; CYP2C19 activ: inactive; sEH activator: inactive; CYP2C9 activ: inactive; CYP2C19 inh: inactive; CYP2C9 inhib: 68.6

Results for O=C(c1ccccc1)N1CCCOC1c1ccccc1 (configuration not stated) ?
sEH inh: inactive; CYP2C19 activ: inactive; sEH activator: inactive; CYP2C9 activ: inactive; CYP2C19 inh: inactive; CYP2C9 inhib: inactive
